Laboratory results reported in PubChem BioAssay (NCI).
This is part of a sample that, as a whole, favours compounds with a hit. Of some 83,000 tested, about 20% had one in any assay.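 Growth was measured after 48 h exposure to one concentration of compound in 96-well plates. Values under 10 count as active.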 The source made the active and inactive calls.

Key:
Test in all cases: NCI-60 one-dose screen, 48 h (100 = growth as untreated, 0 = no growth, -100 = all killed)
Conditions in all cases: 10 µM unless noted
[1] = test system: T-47D breast
[2] = test system: BT-549 breast
[3] = test system: MDA-MB-435 melanoma
[4] = test system: SW-620 colon
[5] = test system: MCF7 breast
[6] = test system: HCT-116 colon
[7] = test system: HCC-2998 colon
[8] = test system: KM12 colon

Measured: growth

CC(=O)C(CO)C(=O)Nc1ccccc1 (configuration not stated)
inactive: [1] 94.5% | [2] 106% | [3] 106% | [4] 109% | [5] 91.5% | [6] 106% | [7] 99.3% | [8] 104%

CC(C)C(=O)c1ccc(Cl)s1
inactive: [1] 90.4% | [2] 104% | [3] 106% | [4] 107% | [5] 88.9% | [6] 97% | [7] 99.7% | [8] 100%

N=c1c2c(=O)n3c(nc2nc2sc4ccc(Cl)cc4n12)-c1ccccc1Sc1ccccc1-3
active: [1] 1.99% | [2] 1.57% | [3] 0.844% | [5] 6.98% | [6] 7.35% | [7] 6.95%
inactive: [4] 26.1% | [8] 22.6%

COc1ccc2nc3cc(Cl)ccc3c(NCCCNC(C)=O)c2c1
inactive: [1] 38.1% | [2] 88.7% | [3] 41.3% | [4] 27% | [5] 15.8% | [6] 21% | [7] 50.3% | [8] 30.7%

CC1Cc2cc(F)ccc2-n2cccc21 (configuration not stated)
inactive: [1] 102% | [2] 111% | [3] 96.9% | [4] 96.1% | [5] 107% | [6] 114% | [7] 106% | [8] 110%

COC(=O)[C@H](Cc1cn(C)cn1)NC(=O)[C@@H](NC(=O)Nc1cc(C(F)(F)F)cc(C(F)(F)F)c1)C(C)(C)C
active: [1] -63.9% [100 µM] | [2] -90.4% [100 µM] | [3] -89.3% [100 µM] | [4] -46.4% [100 µM] | [5] -59.2% [100 µM] | [6] -91.5% [100 µM] | [7] -94.2% [100 µM] | [8] -88.7% [100 µM]

Nc1nc2c(c3cnccc13)C(c1cccc(Cl)c1)Cc1cnccc1-2 (configuration not stated)
active: [2] -12% | [3] -22.9% | [6] 6.83%
inactive: [1] 47.9% | [4] 24.2% | [5] 11.1% | [7] 41.7% | [8] 13.7%

COc1ccc(C(=O)CN2C(=O)NC(c3ccccc3)(c3ccccc3)C2=O)cc1
inactive: [1] 95.2% | [2] 105% | [3] 104% | [4] 96.8% | [5] 102% | [6] 106% | [7] 106% | [8] 109%

CCOC(=O)C(C)C(C)(O)c1ccccc1 (configuration not stated)
inactive: [1] 97.3% | [2] 105% | [3] 102% | [4] 114% | [5] 93.6% | [6] 97.1% | [7] 84.4% | [8] 97.7%

Cn1cnc2nc[nH]c2c1=S
inactive: [1] 96% | [2] 98.6% | [3] 109% | [4] 99.8% | [5] 94.2% | [6] 106% | [7] 102% | [8] 105%

C=CN(C)S(C)(=O)=O
inactive: [1] 16.8% | [2] 46.8% | [4] 19.9% | [6] 19.7% | [7] 53% | [8] 33.6%
active: [3] -35.4% | [5] 4.56%

Nc1cc(N)c2nc(NCCc3ccc(Cl)c(Cl)c3)cnc2c1
active: [1] -27.2% | [3] -50% | [5] -43.5% | [6] -42.5%
inactive: [2] 96.6% | [4] 51.3% | [7] 44.7% | [8] 35.6%

COc1ccc(-c2cc(C#N)c(NNC(C)=O)[nH]2)cc1
inactive: [1] 165% | [2] 119% | [3] 107% | [4] 115% | [5] 110% | [6] 92% | [7] 105% | [8] 107%

CCOC(=O)c1cc(-c2ccc(OC)cc2)[nH]c1NNC(=O)CCOC
inactive: [1] 95.2% | [2] 91.9% | [3] 96.9% | [4] 101% | [5] 113% | [6] 93.8% | [7] 122% | [8] 118%

FC(F)(F)c1cccc(-c2[nH]ncc2-c2nnnn2-c2ccccc2)c1
inactive: [1] 44.9% | [2] 42.8% | [4] 16.5% | [5] 24.1% | [6] 20.7% | [7] 31.1% | [8] 23.9%
active: [3] -7.25%

C[C@]12CC[C@H]3[C@@H](CC[C@H]4C[C@@H](O)CC[C@@]43C)[C@@H]1CC(=O)C2
inactive: [1] 106% | [2] 103% | [3] 116% | [4] 103% | [5] 124% | [6] 99.3% | [7] 101% | [8] 108%

CCOC(=O)CSSCC(=O)OCC
inactive: [1] 94.4% | [2] 110% | [3] 99.4% | [4] 111% | [5] 95.2% | [7] 108% | [8] 105%

COC(=O)[C@H](Cc1cn(C)cn1)NC(=O)[C@H](CC(=O)OCc1ccccc1)NC(=O)Nc1cc(C(F)(F)F)cc(C(F)(F)F)c1
active: [1] -62.1% [100 µM] | [2] -96.6% [100 µM] | [3] -91.9% [100 µM] | [4] -59.2% [100 µM] | [5] -60.5% [100 µM] | [6] -97.9% [100 µM] | [7] -91.5% [100 µM] | [8] -89.8% [100 µM]

NC(CSC(c1ccccc1)(c1ccccc1)c1ccccc1)C(=O)NCC(=O)O (configuration not stated)
inactive: [1] 96.1% | [2] 70.4% | [4] 41.6% | [5] 45% | [6] 40.8% | [7] 28% | [8] 77.5%
active: [3] -5.86%

CCOc1nc(-c2ccccc2)cc2c(O)c(C(=O)N/N=C/c3ccccc3O)[nH]c(=O)c12
inactive: [1] 94% | [2] 97.8% | [3] 113% | [4] 74.9% | [5] 72.8% | [6] 88.3% | [8] 80.6%

CCCCCCCCCCCCCCCCNC(=O)Nc1ccc(C)c(NC(=O)NCCCCCCCCCCCCCCCC)c1
inactive: [1] 104% | [2] 104% | [3] 105% | [4] 107% | [5] 101% | [6] 117% | [7] 110% | [8] 113%

CSCc1ncc(-c2ccc(C(F)(F)F)cc2)c(NC2CCCCCC2)n1
inactive: [1] 53.5% [25 µM] | [2] 82.1% [25 µM] | [3] 78.7% [25 µM] | [4] 53.1% [25 µM] | [5] 68% [25 µM] | [6] 38.1% [25 µM] | [7] 89.9% [25 µM] | [8] 52.1% [25 µM]

CCCCN(CCCC)CC(O)CN(CC)CC (configuration not stated)
inactive: [1] 97.6% | [2] 96.1% | [3] 92.2% | [4] 99.3% | [5] 96% | [6] 97% | [7] 102% | [8] 108%

Br/C(=N\Nc1nn[nH]n1)c1ccccc1
inactive: [1] 101% | [2] 99% | [3] 111% | [4] 102% | [5] 95.3% | [6] 104% | [7] 118% | [8] 114%

COc1ccc(-c2nc(Nc3nc4ccccc4[nH]3)nc(N)c2C#N)cc1
inactive: [1] 97.1% | [2] 86.4% | [3] 117% | [4] 108% | [5] 90.2% | [6] 93.8% | [8] 108%

COc1cccc2c1nc1cccc(OC)c1[n+]2[O-]
inactive: [1] 32% | [2] 32.9% | [3] 98.4% | [4] 50% | [5] 32.8% | [6] 39.3% | [8] 54.9%
active: [7] -47.5%

O=C(Nc1ccccc1)Nc1ccc(Nc2ncnc3sc4c(c23)CCCC4)cc1
inactive: [1] 101% | [2] 109% | [3] 112% | [4] 106% | [5] 96.2% | [6] 115% | [7] 95.4% | [8] 102%

CCOc1ccc2nc3ccc(Cl)cc3nc2c1
inactive: [1] 80.6% | [2] 90.7% | [3] 107% | [4] 91% | [5] 92.3% | [6] 88.1% | [7] 70.5% | [8] 94.5%

CCCCCCCCCCCCOC(=N)N(C)C
inactive: [1] 89.9% | [2] 96.7% | [3] 97.4% | [4] 98.8% | [5] 94.1% | [6] 87.6% | [7] 101% | [8] 101%

N#CCc1ncc(-c2ccc(C(F)(F)F)cc2)c(NC2CCCCCC2)n1
active: [2] 9.45% [100 µM] | [3] 0.369% [100 µM] | [6] 8.09% [100 µM] | [8] 8.14% [100 µM]
inactive: [1] 20.7% [100 µM] | [4] 19% [100 µM] | [5] 18.4% [100 µM] | [7] 38.1% [100 µM]
